From PubChem
Shown is part of a subset that was picked to be rich in hits.
NSD2 inh = blocks human NSD2 histone methyltransferase activity | O96028 | NSD2-SET H3K36me1 DELFIA fluorescence, biochemical | inhibition, % at 12.5 µM | 44,000 tested, 0.07% active; in the data active = inhibition above about 54%, passing the limit was not always enough;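 note: inhibitors reduce the monomethyl H3K36 fluorescence signal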
Target sequence (O96028 whole entry, looked up): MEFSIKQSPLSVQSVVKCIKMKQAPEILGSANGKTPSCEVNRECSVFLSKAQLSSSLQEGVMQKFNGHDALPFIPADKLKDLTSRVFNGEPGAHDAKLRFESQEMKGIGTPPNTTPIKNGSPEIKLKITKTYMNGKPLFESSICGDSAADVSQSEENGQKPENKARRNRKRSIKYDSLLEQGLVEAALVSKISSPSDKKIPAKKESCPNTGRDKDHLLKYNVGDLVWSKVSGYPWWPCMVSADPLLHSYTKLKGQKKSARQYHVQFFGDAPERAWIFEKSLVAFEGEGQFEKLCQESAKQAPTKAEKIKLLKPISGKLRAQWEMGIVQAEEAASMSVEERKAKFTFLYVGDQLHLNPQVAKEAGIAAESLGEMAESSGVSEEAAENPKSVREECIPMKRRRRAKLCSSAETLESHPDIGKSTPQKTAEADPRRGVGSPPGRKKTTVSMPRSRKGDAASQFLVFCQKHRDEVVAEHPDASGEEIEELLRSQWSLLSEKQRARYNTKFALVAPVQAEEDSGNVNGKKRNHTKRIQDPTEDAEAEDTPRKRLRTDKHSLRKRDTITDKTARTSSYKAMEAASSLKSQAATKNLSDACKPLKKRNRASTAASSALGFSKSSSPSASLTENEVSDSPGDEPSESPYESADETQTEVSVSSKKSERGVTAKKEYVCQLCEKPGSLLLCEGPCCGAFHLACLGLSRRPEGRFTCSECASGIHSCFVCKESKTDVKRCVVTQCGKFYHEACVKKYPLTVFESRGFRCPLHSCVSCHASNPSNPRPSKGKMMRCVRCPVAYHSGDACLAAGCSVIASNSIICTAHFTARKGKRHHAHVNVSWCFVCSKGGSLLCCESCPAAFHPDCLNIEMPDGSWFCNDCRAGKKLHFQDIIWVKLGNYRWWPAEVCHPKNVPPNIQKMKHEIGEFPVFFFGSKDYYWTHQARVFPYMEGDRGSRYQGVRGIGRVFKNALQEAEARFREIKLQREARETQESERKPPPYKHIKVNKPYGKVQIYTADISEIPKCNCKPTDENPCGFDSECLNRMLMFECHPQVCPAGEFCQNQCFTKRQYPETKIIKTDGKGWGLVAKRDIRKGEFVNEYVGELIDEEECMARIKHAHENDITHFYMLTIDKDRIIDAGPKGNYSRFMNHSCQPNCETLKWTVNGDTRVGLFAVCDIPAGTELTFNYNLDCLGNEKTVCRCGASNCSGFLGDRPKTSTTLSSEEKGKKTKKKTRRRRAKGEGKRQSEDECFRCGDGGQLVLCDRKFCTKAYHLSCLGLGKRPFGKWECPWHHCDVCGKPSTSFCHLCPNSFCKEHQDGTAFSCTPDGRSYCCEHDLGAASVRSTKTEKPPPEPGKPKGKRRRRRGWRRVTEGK
Numbers stand for hits.

Results for COC(=O)C(C(CO)Cc1ccc(O)c(OC)c1)C(O)c1ccc(O)c(OC)c1 (configuration not stated) ?
NSD2 inh: inactive

What do the screens show for `O=c1c(O[C@@H]2O[C@H](CO)[C@@H](O)[C@H](O)[C@H]2O)c(-c2ccc(O)cc2)oc2cc(O)cc(O)c12`?
NSD2 inh: inactive

How did C=CC1C(=C)CCC2C1CCC1C(C)(C(=O)O)CCCC21C (configuration not stated) do in these assays?
NSD2 inh: inactive

What do the screens show for `O=c1c(OC2OCC(O)C(O)C2O)c(-c2ccc(O)c(O)c2)oc2cc(O)cc(O)c12` (configuration not stated)?
NSD2 inh: 59.6

Results for COc1ccc(/C=N/NC(=O)CCCCCCC(=O)NO)cc1OC ?
NSD2 inh: inactive

How did CCCCN(C)S(=O)(=O)c1ccc(C)c(-c2nnc3c4ccccc4c(C)nn23)c1 do in these assays?
NSD2 inh: inactive

What do the screens show for `O=C1c2ccccc2C2=Nc3ccccc3SC(c3ccsc3)C12` (configuration not stated)?
NSD2 inh: inactive

What do the screens show for `C=C1C2CCC3[C@]4(C)CCC[C@@](C)(C(=O)O)C4CC[C@]3(C2)[C@H]1OC(C)=O` (some centres not stated)?
NSD2 inh: inactive

How did CCn1c(O)c(/C=C2/C=CC=N2)c(=O)[nH]c1=S do in these assays?
NSD2 inh: inactive

What do the screens show for `O=c1c2ccccc2nc(-c2cccs2)n1NCc1ccccc1F`?
NSD2 inh: inactive

Results for O=C(CCCCCCC(=O)Nc1ccccc1O)N/N=C/c1cc(Br)c(O)c(Br)c1 ?
NSD2 inh: inactive

What do the screens show for `O=C(CSc1nnc(NC(=O)c2ccc(Cl)c(Cl)c2)s1)Nc1ccc(F)c(F)c1F`?
NSD2 inh: inactive

What do the screens show for `Oc1ccc2c(c1O)OCC1c3cc4c(cc3OC21)OCO4` (configuration not stated)?
NSD2 inh: inactive

What do the screens show for `CCC[C@H]1CC2=C(C[C@@H](CC)CC3=C1C(=O)OC3=O)C(=O)OC2=O`?
NSD2 inh: inactive

What do the screens show for `Cc1ccc(S(=O)(=O)c2nc(-c3ccccc3)oc2NCCN2CCOCC2)cc1`?
NSD2 inh: inactive

How did CCOc1cccc2c(C)nc(Nc3nc4c(c(=O)[nH]3)CCCC4)nc12 do in these assays?
NSD2 inh: inactive

Results for COC(=O)C1C(=O)c2c([nH]c(C(=O)OC(C)C)c2C)CC1C (configuration not stated) ?
NSD2 inh: inactive

How did CN(C)CCOC(=O)COc1ccc(Cl)cc1 do in these assays?
NSD2 inh: inactive

How did Cc1ccc(S(=O)(=O)N[C@H](C(=O)NCCn2cc(C(=O)NO)nn2)C(C)C)cc1 do in these assays?
NSD2 inh: inactive

How did N#Cc1ccc(NC(=O)c2ccc(Br)o2)cc1 do in these assays?
NSD2 inh: inactive

How did O=c1cc(-c2ccc(O)c(O)c2)c2c(O[C@@H]3O[C@H](CO)[C@@H](O)[C@H](O)[C@H]3O)cc(O)cc2o1 do in these assays?
NSD2 inh: inactive

Results for CC(C)(C)c1ccc(-c2ncon2)cc1Cn1nnc(-c2cccc(C(F)(F)F)c2)n1 ?
NSD2 inh: inactive

How did O=C(CCc1ccc(O)cc1)CC(CCc1ccc(O)cc1)O[C@@H]1O[C@H](CO)[C@@H](O)[C@H](O)[C@H]1O (some centres not stated) do in these assays?
NSD2 inh: inactive

What do the screens show for `CCOC(=O)NC1c2ccccc2Sc2ccc(Cl)cc21` (configuration not stated)?
NSD2 inh: inactive

Results for COc1cc(C2c3c(cc(OC)c(O)c3OC)CC(CO)C2COC2OC(CO)C(O)C(O)C2O)cc(OC)c1O (configuration not stated) ?
NSD2 inh: 75.8

Results for COc1cc(C[C@H]2CO[C@H](c3ccc(O[C@@H]4O[C@H](CO)[C@@H](O)[C@H](O)[C@H]4O)c(OC)c3)[C@H]2CO)ccc1O ?
NSD2 inh: inactive

Results for C[C@H](O)c1nc2ccccc2c(=O)[nH]1 ?
NSD2 inh: inactive

What do the screens show for `CC(C)=CCN(CC#Cc1ccccc1)[C@H](CO)c1ccccc1`?
NSD2 inh: inactive

Results for COC(=O)C1=COC(OC2OC(CO)C(O)C(O)C2O)C2C1C=CC2(O)CO (configuration not stated) ?
NSD2 inh: 60

How did CC1CCC23CCC(O[C@@H]4O[C@H](CO)[C@@H](O)[C@H](O)[C@H]4O)C12C(C=O)=CC3(C)C (some centres not stated) do in these assays?
NSD2 inh: inactive

What do the screens show for `COc1cccc(OC)c1C(=O)Nc1cccc(-c2nc3ncccc3o2)c1`?
NSD2 inh: inactive

How did O=C1NC(=O)C(C(CC(=O)c2ccccc2)c2ccccc2Br)C(=O)N1 (configuration not stated) do in these assays?
NSD2 inh: inactive

How did c1ccc2c(c1)CCCc1cc(NCCN3CCOCC3)nnc1-2 do in these assays?
NSD2 inh: inactive

What do the screens show for `COC(=O)c1sc(C(C)(C)C)cc1CS(=O)(=O)c1cc(C)c(Cl)cc1C`?
NSD2 inh: inactive

What do the screens show for `CN(C)/C=N/C(=S)N1CCOCC1`?
NSD2 inh: inactive

What do the screens show for `O=c1c(O[C@@H]2O[C@H](CO)[C@@H](O)[C@H](O)[C@H]2O)c(-c2ccc(O)c(O)c2)oc2cc(O)cc(O)c12`?
NSD2 inh: inactive

What do the screens show for `COc1cc(C2c3c(cc(OC)c(O)c3OC)CC(CO)C2COC2OCC(O)C(O)C2O)cc(OC)c1O` (configuration not stated)?
NSD2 inh: inactive

Results for CCOc1cc(C2c3c(oc4ccc(F)cc4c3=O)C(=O)N2CCc2ccc(OC)cc2)ccc1O (configuration not stated) ?
NSD2 inh: inactive

How did C[C@@H]1O[C@@H](Oc2cc(O)c3c(=O)c(O[C@@H]4O[C@@H](C)[C@H](O)[C@@H](O[C@@H]5OC[C@@H](O)[C@H](O)[C@H]5O)[C@H]4O[C@@H]4O[C@H](CO)[C@@H](O)[C@H](O)[C@H]4O)c(-c4ccc(O)c(O)c4)oc3c2)[C@H](O)[C@H](O)[C@H]1O do in these assays?
NSD2 inh: inactive

How did CCC(C)NC(=O)Cn1c(=O)n(-c2ccc(Cl)c(Cl)c2)c(=O)c2c(C)c(C)sc21 (configuration not stated) do in these assays?
NSD2 inh: inactive

What do the screens show for `COc1cccc(-c2nn(C)c3sc(C(=O)N4CCCCCC4)cc23)c1`?
NSD2 inh: inactive

What do the screens show for `CC(C)n1nnc(CC(=O)NN)n1`?
NSD2 inh: inactive

What do the screens show for `COc1ccc(/C=N/NC(=O)CCCCC(=O)NO)cc1`?
NSD2 inh: inactive

What do the screens show for `Cc1cccc(C)c1Nc1c(-c2ccsc2)nc2sccn12`?
NSD2 inh: inactive

Results for O=c1c(O[C@@H]2O[C@H](CO)[C@H](O)[C@H](O)[C@H]2O)c(-c2ccc(O)cc2)oc2cc(O)cc(O)c12 ?
NSD2 inh: inactive

What do the screens show for `Cc1ccc(NC(=O)c2[nH]c3c(c2C)C(=O)CC(c2ccc(C(C)(C)C)cc2)C3)cc1C` (configuration not stated)?
NSD2 inh: inactive

Results for O=C(CCCCC(=O)N/N=C/c1ccc2ccccc2c1)NO ?
NSD2 inh: inactive

What do the screens show for `COc1ccc(/C=C2\Oc3cc(O)cc(O)c3C2=O)cc1O`?
NSD2 inh: inactive

Results for CCCCC(CC)C(=O)Nc1cc(OC)ccc1OC (configuration not stated) ?
NSD2 inh: inactive

What do the screens show for `Cc1ccc(NC2=CC(=O)c3sc(C)nc3C2=O)cc1`?
NSD2 inh: 73.7
